Inconclusive results are not listed. The source made the active and inactive calls. Unless noted, calls follow the shape of the dose curve; as a rule, active = well fitted curve in the direction sought with a large enough effect; inconclusive = small, poorly fitted or top-dose-only effect, or another doubt; inactive = no such curve, though single readings can be large; an effect the other way counts as inactive or inconclusive.
What was measured:
[1] = qHTS for Inhibitors of Plasmodium falciparum (DD2) proliferation (AID 504314);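 also: parasite DNA measured by SYBR Green fluorescence after red cell lysis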
Procedure, shortened: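 Erythrocytes infected with P. falciparum Dd2 (0.3% parasitemia, 2.5% hematocrit) exposed to compound 72 h at 37C, 5% CO2. Parasite DNA quantified by SYBR Green fluorescence after saponin/Triton lysis overnight; normalized to 0.29 uM artemisinin and DMSO.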

[2] = qHTS for Inhibitors of Plasmodium falciparum (7G8) proliferation (AID 504316); also: series mostly up to about 6.7 µM; nearly all actives have a fitted effect of over 65% in size
Procedure, shortened: (§1)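 Erythrocytes infected with P. falciparum line (0.3% parasitemia, 2.5% hematocrit final) incubated with compounds 72 h at 37 °C, 5% CO2; SYBR Green lysis buffer added, fluorescence read next day. Normalized to 0.29 uM artemisinin and DMSO.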

[3] = qHTS for Inhibitors of Plasmodium falciparum (CP250) proliferation (AID 504320)
Procedure, shortened: as §1

[4] = molecular target: Atrial natriuretic peptide receptor 1 (Homo sapiens) (UniProt P16066); test: Natriuretic polypeptide receptor (hNpr1) antagonism - Pilot CMLD screen (AID 1347052; calls by dose curve;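 also: HEK293 cells with hNpr1 stimulated by hNppA peptide at 0.1 nM; cGMP level read as GloSensor luciferase luminescence after agonist stimulation; series mostly up to about 9.2 µM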)
Chain of Atrial natriuretic peptide receptor 1 (Homo sapiens) (P16066 whole entry, looked up): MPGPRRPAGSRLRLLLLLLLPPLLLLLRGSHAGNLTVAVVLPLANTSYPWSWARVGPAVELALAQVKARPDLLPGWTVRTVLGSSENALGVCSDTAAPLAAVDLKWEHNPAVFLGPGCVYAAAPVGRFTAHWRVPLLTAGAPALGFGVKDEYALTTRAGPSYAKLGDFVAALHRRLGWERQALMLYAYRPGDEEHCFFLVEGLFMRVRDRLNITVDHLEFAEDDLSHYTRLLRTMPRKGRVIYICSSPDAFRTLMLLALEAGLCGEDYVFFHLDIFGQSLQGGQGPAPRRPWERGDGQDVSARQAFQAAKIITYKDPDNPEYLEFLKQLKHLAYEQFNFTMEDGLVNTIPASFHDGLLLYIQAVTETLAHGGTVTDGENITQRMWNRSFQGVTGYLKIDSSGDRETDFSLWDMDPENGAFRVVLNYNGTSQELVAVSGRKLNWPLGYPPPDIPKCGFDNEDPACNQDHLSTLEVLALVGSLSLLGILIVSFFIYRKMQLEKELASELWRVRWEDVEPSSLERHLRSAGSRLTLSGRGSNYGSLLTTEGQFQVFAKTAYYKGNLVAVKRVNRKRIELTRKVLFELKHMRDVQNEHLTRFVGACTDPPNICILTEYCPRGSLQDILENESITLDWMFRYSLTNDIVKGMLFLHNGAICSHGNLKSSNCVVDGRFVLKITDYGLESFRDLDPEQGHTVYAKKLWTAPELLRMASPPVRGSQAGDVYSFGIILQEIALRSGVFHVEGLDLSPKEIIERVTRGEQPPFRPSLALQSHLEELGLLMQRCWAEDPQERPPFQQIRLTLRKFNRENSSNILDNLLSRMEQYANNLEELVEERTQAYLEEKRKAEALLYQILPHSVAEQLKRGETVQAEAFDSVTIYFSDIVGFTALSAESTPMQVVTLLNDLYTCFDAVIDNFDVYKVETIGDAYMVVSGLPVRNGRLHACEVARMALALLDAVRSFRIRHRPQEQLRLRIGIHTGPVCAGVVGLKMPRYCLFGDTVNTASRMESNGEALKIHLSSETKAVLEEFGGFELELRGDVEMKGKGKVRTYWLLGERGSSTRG

[5] = qHTS for Inhibitors of Plasmodium falciparum (HB3) proliferation (AID 504318); also: nearly all actives have a fitted effect of over 60% in size
Procedure, shortened: as §1

Measured: Potency

OC[C@H]1O[C@H](C#Cc2ccccc2)C=C[C@@H]1O
not listed: [5]
inactive: all other assays above

COC(=O)C=P(c1ccccc1)(c1ccccc1)c1ccccc1
not listed: [5]
inactive: all other assays above

COC(=O)C1=C[C@@]2(c3ccc(OC)cc3[C@@H](OC)[C@@H]2C)[C@@H]2C=C[C@@H]1C2
not listed: [5]
inactive: all other assays above

C=C(C#Cc1ccc(OC)cc1)CCN1C=C(C(=O)OCC)C(c2ccccc2)NC1=O (stereo not drawn)
inactive: all assays above

C=CCCCN1C(=O)NC(c2ccccc2)C(C(=O)OC)=C1C (stereo not drawn)
inactive: all assays above

CC(Nc1oc(-c2ccccc2)nc1C(C)(C)C)c1ccccc1 (stereo not drawn)
not listed: [5]
inactive: all other assays above

O=C(NC(CC1=CCCCC1)c1ccc2c(c1)OCO2)C(F)(F)F (stereo not drawn)
not listed: [5]
inactive: all other assays above

COC(=O)CC=C1c2ccccc2[C@@H](NC(=O)OC)[C@@H]1C
inactive: all assays above

COC(=O)[C@H]1[C@@H](c2ccccc2)NC(=O)O[C@@H]1C
not listed: [2]
inactive: all other assays above

C=C(COC)C1=CCC(C(=O)OC)(C(=O)OC)[C@@H](C[N+](=O)[O-])c2ccccc21
not listed: [2]
inactive: all other assays above

Reference: PubChem BioAssay (NCATS)
